The source of these data is PubChem BioAssay (NCI).

This is part of a sample that, as a whole, favours compounds with a hit. Of some 83,000 tested, about 20% had one in any assay.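 Values shown are percent growth following 48 h exposure of cells in 96-well plates to a single concentration of compound; below 10 was considered active.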 Active and inactive are the calls of the source.

The assay concerns MDA-MB-468 breast. Put plainly: NCI-60 one-dose screen, 48 h (100 = growth as untreated, 0 = no growth, -100 = all killed). The settings on record: 10 µM unless noted.
Turning to `COc1ccc(OC)c(/C=C/[C@H]2O[C@@H](C)[C@H](O)[C@@H]2O)c1`, the growth was 114% (inactive).
As for `NC(=O)Cc1nc(O)cc(=O)[nH]1`, the growth is 111% (inactive).
For the molecule `O=C(CCSc1nnc2n(Cc3ccccc3)c(=O)c3c4c(sc3n12)CCCC4)N1CCN(c2ccccc2)CC1`, the growth is 101% (inactive).
Regarding `Fc1ccc(-c2cn3c(nc4ccccc43)c(-c3ccccc3)n2)cc1`, the growth is 82.8% (inactive).
Under `C#Cc1cccc(NC(=O)c2ccc(Cl)cc2Cl)c1` stands 102% (inactive).
On to `CC(C)(C)CC(C)(C)n1nnnc1C(Nc1nccs1)c1cc2cccc3ccc4cccc1c4c32` (stereo not given), for which the growth was -33.3% (active).
Regarding `CCCCCCC(O)(c1ccc(F)cc1)C(CN1CCOCC1)c1ccccc1` (stereo not given), the growth is 28% (inactive).
As for `O=C(CN1CCN(c2cc(=O)n(-c3ccccc3)c3ccccc23)CC1)Nc1nc(-c2ccc(Cl)cc2)cs1`, the growth was 9.61% (active).
Under `COc1ccc(OC)c(/C=C/c2nc(SC)n(-c3ccc(Cl)cc3)n2)c1` stands 25.2% (inactive); under `O=C1C(=O)c2c(nc3ccc(C(F)(F)F)cn23)-c2ccccc21`, -65.9% (active).
Take `Cc1cc(-c2cc(C)c(N)cc2C)c(C)cc1N`: the growth was 61% (inactive).
With `COC(=O)c1ccc(C)cc1`, the growth is 105% (inactive).
With `CC(=O)Nc1ccc(S(=O)(=O)c2ccnc3cc(Cl)ccc23)cc1`, the growth was 9.85% (active).
For `COc1cc(/C=C2\C(=O)N(CC(O)COc3cc(O)c4c(=O)cc(-c5ccccc5)oc4c3)c3ccccc32)cc(OC)c1O` (stereo not given), the growth was 74.3% (inactive).
The same measure for `CCN1CCN(C(=O)[C@]23CC[C@@H](C)[C@H](C)[C@@H]2C2=CC[C@@H]4[C@@]5(C)CCC(=O)C(C)(C)[C@@H]5CC[C@@]4(C)[C@]2(C)CC3)CC1`: -7.11% (active); for `O=C(CCC(C(=O)c1ccccc1)c1ccccc1)c1ccccc1` (stereo not given): 35.9% (inactive).
Turning to `CC1=C[C@H]2c3c(c(O)c(O)c4oc5cc(O)ccc5c(=O)c34)[C@H](c3cc(O)c(O)c4oc5cc(O)ccc5c(=O)c34)[C@H]2C(C)(C)C1`, the growth was 34.3% (inactive).
For the molecule `CC/C=C\C[C@H](O)C/C=C1/C(=O)C=C[C@@H]1C/C=C\CCCC(=O)O`, the growth is 28.7% (inactive).
On to `O=C1CSC(c2ccccc2Cl)N1c1nnc(Cn2nnc3ccccc32)o1` (stereo not given), for which the growth was 82.7% (inactive).
In the case of `Cc1cc(=O)cc(C)n1-c1ccccc1`, the growth is 100% (inactive).
For the molecule `CCCCN1C(=O)/C(=c2\sc3n(c2=O)C2C(NN=3)N(CC)C(=O)N2CC)c2cccc(C)c21` (stereo not given), the growth is 12.4% (inactive).
Consider `O=C(CCl)c1ccc2c(c1)CCCC2`, for which the growth is 116% (inactive).
`CN1CCN(Cc2ccc(NC(=O)c3[nH]ncc3Nc3ccnc4ccsc34)cc2)CC1`: the growth is 18.5% (inactive).
`CCCC[N+]1(C)CCN=C1Cc1ccccc1` (stereo not given): the growth is 82.3% (inactive).
Take `COc1ccc2nc(-c3ccc(Cl)cc3)cc(-c3nnc(SCC(=O)Nc4ccc(C(C)=O)cc4)n3-c3ccccc3)c2c1`: the growth is 91.2% (inactive).
Turning to `CCOC(=O)CSCCC#N`, the growth is 109% (inactive).
For `C#CC[C@@H]1C[C@]2(C)[C@H]3CC[C@@H]4[C@H]5C(C(=C)C)CC[C@]5(C(=O)NCCCCN)CC[C@@]4(C)[C@]3(C)CC[C@H]2C(C)(C)[C@H]1OC(C)=O` (stereo not given in full), the growth was -53.7% (active).
For `CS(=O)(=O)N(c1cc(-c2ccc3ncnc(Nc4ccc(F)c(Cl)c4)c3c2)cnc1Cl)S(C)(=O)=O`, the growth is -19.6% (active).
Under `Oc1ccc(C(c2ccc(O)cc2)C(Cl)(Cl)Cl)cc1` stands 90% (inactive); under `CCCCCCCCCCCCCCn1c2ccccc2c2c3c(c4c5cc(OC)ccc5oc4c21)C(=O)NC3=O`, 106% (inactive).
Take `CCn1cc(C(=O)O)c(=O)c2cc(F)c(N3CCN(CC(=O)Nc4ccc(/C(C)=N/OC)cc4)CC3)cc21`: the growth was 102% (inactive).
With `COc1ccc2cc3[n+](cc2c1OC)CCc1cc2c(cc1-3)OCO2`, the growth was 1.68% (active).
Take `CCCCN1C=CCN(CCCC)C1`: the growth was -1.66% (active).
Turning to `CC1SC(c2c(Cl)cccc2Cl)N(NC(=O)c2[nH]c3ccc(F)cc3c2-c2ccccc2)C1=O` (stereo not given), the growth was 66.8% (inactive).
The same measure for `O=C1C(Nc2ccc(Br)cc2)=C(I)C(=O)c2ncccc21`: -81.4% (active); for `COc1ccccc1Cn1cc2c(c1-c1ccccc1)CCc1cnoc1-2`: 10.9% (inactive).
For `[2H]C([2H])([2H])Oc1ccc(/C=C/C(=O)/C=C(O)/C=C/c2ccc(OC([2H])([2H])[2H])c(OC([2H])([2H])[2H])c2)cc1OC([2H])([2H])[2H]`, the growth was 1.44% (active).
Regarding `Cc1nn(-c2ccccc2)c(Oc2ccc(Cl)cc2)c1/C=N\N=c1/sc2ccccc2n1C`, the growth is 81.8% (inactive).
On to `COC(=O)c1nc(N)nc(C(=O)OC)c1C(=O)c1cccc2ccccc12`, for which the growth is 97.6% (inactive).
The same measure for `NC(CC(N)C(=O)O)C(=O)O` (stereo not given): 90.5% (inactive).
